Measured values published in PubChem BioAssay (NCI).
The panel holds about 83,000 compounds, 20% with a hit somewhere; the sample as a whole holds those more often.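 How to read the values: 0–100, growth inhibition (40 = 60% inhibited); 0, no net growth; -100 to 0, cell death (-40 = 40% of starting cells died; -100 = all dead).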 Values without a mark were called inactive. Activity calls are given as the source filed them. How the source made its calls: active means growth percent below 10; inactive means the rest.

Assays:
Assay in all cases: NCI-60 one-dose screen, 48 h (100 = growth as untreated, 0 = no growth, -100 = all killed)
Details in all cases: 10 µM unless noted
[1] = tested on: SK-MEL-2 melanoma
[2] = tested on: EKVX NSCLC
[3] = tested on: SN12C renal
[4] = tested on: UO-31 renal
[5] = tested on: TK-10 renal
[6] = tested on: ACHN renal
[7] = tested on: CAKI-1 renal
[8] = tested on: A498 renal
[9] = tested on: CCRF-CEM leukemia
[10] = tested on: MOLT-4 leukemia
[11] = tested on: SR leukemia
[12] = tested on: RPMI-8226 leukemia
[13] = tested on: OVCAR-8 ovarian
[14] = tested on: OVCAR-5 ovarian
[15] = tested on: OVCAR-4 ovarian
[16] = tested on: SK-OV-3 ovarian
[17] = tested on: IGROV1 ovarian
[18] = tested on: OVCAR-3 ovarian
[19] = tested on: HS 578T breast
[20] = tested on: NCI/ADR-RES ovarian

| SMILES | growth [1] | growth [2] [%] | growth [3] [%] | growth [4] | growth [5] | growth [6] | growth [7] | growth [8] | growth [9] | growth [10] | growth [11] | growth [12] | growth [13] | growth [14] | growth [15] [%] | growth [16] [%] | growth [17] | growth [18] | growth [19] | growth [20] |
| --- | --- | --- | --- | --- | --- | --- | --- | --- | --- | --- | --- | --- | --- | --- | --- | --- | --- | --- | --- | --- |
| O=C1C2C(c3cccs3)C=C(c3ccc(Cl)cc3)N2C(=S)N1c1ccccc1 (stereo not given) | 102% | 109 | 95.8 | 71.4% | 116% | 95.5% | 91.3% | 88.6% | 98.3% | 95.4% | 97.6% | 99.3% | 97.8% | 96.5% | 98.1 | 109 | 93.2% | 104% | 92.2% | 103% |
| COc1cccc(C(=O)Nc2cccc(NC(=O)c3ccccn3)c2)c1 | 108% | 94.1 | 98.8 | 79.5% | 96.6% | 100% | 99.1% | 93% | 103% | 88.6% | 77% | 101% | 104% | 94.3% | 96.4 | 97.7 | 101% | 105% | 116% | 96.1% |
| N/C(=N\c1nc2ccccc2s1)NC(=O)Nc1ccccc1 | 30.2% | 54 | 29 | 46.3% | 75.3% | 55.7% | 44.3% | 42.7% | 12.5% | 27.8% | 15.7% | 7.59% (active) | 41% | 51.7% | 73.8 | 51 | 58.8% | 28.4% | 27.8% | 17.6% |
| Oc1c(Cl)cc(Cl)c2ccc(CN3CCNCC3)nc12 | 66.8% | 48.7 | 42.8 | 3.7% (active) | 56.3% | 31.1% | 21.8% | 63.3% | 36.1% | 39.7% | 25.6% | 39.4% | 27.5% | 82.4% | 37.7 | 52.8 | 43.3% | 42.9% | 70.4% | 5.37% (active) |
| Cc1nc2ccccc2c(/C=C/c2ccc(Cl)cc2)c1C(=O)/C=C/c1ccccc1 | -14.1% (active) | 31.5 | 20.6 | -38% (active) | 17.7% | 5.92% (active) | 4.04% (active) | 44% | 6.45% (active) | 5.35% (active) | 11.5% | -11.8% (active) | -2.61% (active) | -21.8% (active) | 33.1 | 57.4 | 0.031% (active) | -35.1% (active) | 25% | 0.775% (active) |
| C=C(CNCCO)[C@@H]1CC[C@]2(CO)CC[C@]3(C)[C@H](CC[C@@H]4[C@@]5(C)CCC(NCCO)C(C)(C)[C@@H]5CC[C@]43C)[C@@H]12 (stereo not given in full) | 96.1% | 82.4 | 89.1 | 65.2% | 92.7% | 95.9% | 72.2% | 75.3% | 39.2% | 39.9% | -22.9% (active) | 36.8% | 75.8% | 90.6% | 77.1 | 94.6 | 80.4% | 80% | 78.2% | 95% |
| CN(C)c1ccc(Cc2cc(-c3ccccc3)nn(C/C(=N/O)c3ccccc3)c2=O)cc1 | 67.9% | 49.5 | 17.9 | 36.1% | 84.5% | 52.8% | 53.6% | -3.2% (active) | 46.6% | 35.1% | 46.3% | 28.2% | 57.2% | 89.7% | 55.1 | 94.6 | 68.5% | 56.2% | 83.1% | 44.1% |
| O=C1NC(=O)C(=Cc2cc(-c3ccc(Cl)cc3)n(-c3ccccc3)n2)C(=O)N1 | 106% | 91.6 | 92.5 | 86.6% | 88.3% | 95.2% | 92.8% | 93.5% | 92.7% | 92.4% | 93.7% | 92.1% | 101% | 91.5% | 103 | 105 | 93.1% | 111% | 95.5% | 107% |
| COc1cc(C(=O)/C=C/c2c(-c3cccs3)nc3sc(C)cn23)cc(OC)c1OC | 13.1% | 13.4 | 29 | -7.93% (active) | 8.26% (active) | 12.7% | -12.7% (active) | -15.7% (active) | 19.5% | -2.47% (active) | 4.77% (active) | 2.15% (active) | 0.3% (active) | 56.9% | 14.3 | 12.4 | 9.6% (active) | -8.57% (active) | -16.2% (active) | -35.4% (active) |
| CC(C)C(=O)Nc1ncc(C(=O)NCCN(Cc2ccccc2)C(=O)c2ccc(S(=O)(=O)Nc3ccccc3)cc2)s1 | 97.8% | 97.6 | 91.4 | 80.2% | 100% | 101% | 92.4% | 87.7% | 96.2% | 75.1% | 100% | 97.6% | 102% | 97.7% | 112 | 110 | 105% | 106% | 87.1% | 101% |
| COc1ccc(-c2cc(-c3ccc(N(C)C)cc3)nc(NC(=O)c3cccnc3)n2)cc1 | 111% | 96.6 | 97.5 | 80.6% | 117% | 95.6% | 92.6% | 109% | 104% | 98% | 86.4% | 95.3% | 99.3% | 105% | 103 | 103 | 102% | 106% | 104% | 102% |
| COc1cccc(C2C(C#N)=C(N)Oc3c2ccc2ccccc32)c1 (stereo not given) | 40% | 53.1 | 24.2 | 43% | 62% | 25.8% | 30.1% | 45.1% | 8.64% (active) | 12.3% | 18.1% | 20.7% | 21.4% | 40.5% | 66.2 | 40.1 | 18.3% | -8.8% (active) | 52.1% | 6.19% (active) |
| CNC1=C(Br)C(=O)c2c(C(=O)OC)c(C)nc(C)c2C1=O | 52.1% | 79.3 | 45.4 | 77.4% | 132% | 72% | 68.2% | 93.1% | 77.3% | 79.8% | 86.5% | 75.8% | 38.7% | 97.3% | 35.4 | 116 | 67.6% | 1.75% (active) | 72.4% | 74.7% |
| CC(C)(C#N)c1cc(C(=O)Nc2cc(Nc3ncccc3-c3ncnc4nc[nH]c34)ccc2F)cc(C(F)(F)F)c1 | 5.07% (active) | 62.8 | 55.2 | 17.5% | 68.5% | 44.4% | 24.3% | -24.9% (active) | 57% | 57.6% | 52.4% | 40.6% | 49.5% | 32.1% | 46.6 | 91.1 | 8.69% (active) | 70.1% | 30.9% | 52.2% |
| CCN1CCN(c2cc(C(=O)Nc3cccc(Nc4ccc5c(OC)cccc5n4)c3)cc(C(F)(F)F)c2)CC1 | 65.3% | 46.2 | 25.4 | -8.51% (active) | 36% | 12.5% | 6.06% (active) | 57.6% | 6.94% (active) | -14.5% (active) | -3.44% (active) | 7.08% (active) | 21.1% | 54.8% | 26.9 | 54 | 12.8% | 33% | 34% | 9.7% (active) |
